Source: PubChem BioAssay (The Scripps Research Institute Molecular Screening Center)
Rows were chosen to be rich in hits. Some 3.5% of all compounds tested hit in one or more screens of this group.
MITF primary – human MITF inhibition, primary screen; O75030; AlphaScreen MITF homodimerization, bead proximity signal; inhibition, % at 2.6 µM; actives 0.91% (n = 650,000); in the data active = inhibition above about 50%;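 note: 0% = vehicle wells with protein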
Target sequence (O75030 whole entry, looked up): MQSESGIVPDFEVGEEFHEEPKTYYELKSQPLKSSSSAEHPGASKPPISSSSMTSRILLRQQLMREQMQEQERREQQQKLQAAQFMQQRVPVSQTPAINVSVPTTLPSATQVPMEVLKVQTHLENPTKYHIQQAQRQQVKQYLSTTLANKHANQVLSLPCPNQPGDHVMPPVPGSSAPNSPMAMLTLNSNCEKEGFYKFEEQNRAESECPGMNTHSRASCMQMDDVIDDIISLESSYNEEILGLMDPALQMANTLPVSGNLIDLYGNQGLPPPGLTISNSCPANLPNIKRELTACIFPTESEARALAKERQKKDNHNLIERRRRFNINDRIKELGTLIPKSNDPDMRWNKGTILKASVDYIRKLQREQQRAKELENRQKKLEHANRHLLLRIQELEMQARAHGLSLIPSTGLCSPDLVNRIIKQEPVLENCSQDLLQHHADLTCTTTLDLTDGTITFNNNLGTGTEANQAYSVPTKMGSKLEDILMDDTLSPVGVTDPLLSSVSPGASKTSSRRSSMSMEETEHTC
TEAD-YAP inh – TEAD-YAP interaction inhibition; actives 1.4% (n = 640,000); inhibition, % at 9.12 µM; HEK-TIYL cells, TEAD-Gal4/YAP UAS-luciferase luminescence; AID 1259422; in the data active = inhibition above about 32%;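 note: 0% = median of test compound wells and 100% = reference inhibitor wells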
FBW7 act – human FBW7 E3 ligase activation, primary screen; Q969H0; AlphaScreen FBW7–phospho-cyclin E peptide binding, activator screen; normalized activity (activation), % at 26.1 µM; actives 0.13% (n = 650,000); in the data active = normalized activity above about 1.9%;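 note: purified mutant Fbw7 with reduced substrate affinity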
GPR151 activ – activates the human receptor GPR151 | actives 1% (n = 650,000) | activation, % at 11.2 µM | PathHunter beta-arrestin GPR151 cells, luminescence | Q8TDV0; in the data active = activation above about 4.9%;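 note: 0% = median of compound wells and 100% = cells with positive control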
GPR151 confirm – confirmation of human GPR151 activators; shares compounds with GPR151 activ; GPR151 PathHunter beta-arrestin cells, luminescence, 90 min; % of EA-reagent control over plate median; activation, % at 11.2 µM; 6,700 tested, under 10 active; AID 1508609;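 active = mean percent activation across replicates above the confirmation screen cutoff of 4.91%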
GPR119 ag – activates human GPR119 in a GPR151 counter-screen; actives 0.3% (n = 6,700); GPR119 PathHunter beta-arrestin cells, luminescence, 90 min; 0 = compound-well median, 100 = enzyme-acceptor control; shares compounds with GPR151 activ; activation, % at 11.2 µM;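 active = mean percent activation in the counterscreen above 29.09%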;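 note: counterscreen on off-target GPR119 to flag nonselective hits from the GPR151 activator screen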
Active calls of the source: *; nt = not tested or not shown; ! = a repeat was not active.

SMILES | MITF primary | TEAD-YAP inh | FBW7 act | GPR151 activ | GPR151 confirm | GPR119 ag
S=c1[nH]nc(-c2ccccc2)n1-c1ccccc1 | 6.6 | 7.6 | -0.1 | 0.4 | nt | nt
CC(C)(C)c1csc(NC(=O)C2CCCCC2)n1 | -2.6 | -45.6 | -0.1 | 1.3 | nt | nt
CC(=O)Nc1ccc2nc(NC(=O)c3ccccc3C)sc2c1 | -4.8 | -56.3 | -0.1 | -5.1 | nt | nt
O=C(NCc1nc(-c2ccccc2)no1)c1cc(Br)ccc1Cl | 3.3 | 7.3 | 0.0 | 5.3* | 0.5 | 1.2
Cc1nn(C)c(C)c1-c1ncc(C(=O)NCc2cccc(C(F)(F)F)c2)s1 | -7.1 | 0.1 | -0.1 | 0.1 | nt | nt
CC(C)c1ccc(NC(=O)C(c2ccccc2)N(C)C(=O)c2ccc(=O)[nH]c2)cc1 (configuration not stated) | 1.0 | -6.8 | -0.1 | 8.7* | 0.6 | 2.8
CC(=O)c1ccc(NC(=O)COC(=O)c2ccc3c(c2)nc(C)n3-c2ccccc2)cc1 | 16.1 | -11.3 | 0.1 | 7.1* | 1.7 | 12.4
CC(=O)Nc1ccc(NC(=O)CSc2ncnc3c2cnn3-c2ccc(C)cc2C)cc1 | 3.4 | 10.0 | -0.2 | 5.2* | 0.1 | 7.9
CN1CCN(c2ccccc2NC(=O)Cc2ccc(Cl)cc2)CC1 | -0.5 | -8.6 | 0.0 | 6.1* | -0.3 | 1.5
COc1ccccc1CNC(=O)CN(c1cc(C(F)(F)F)ccc1Cl)S(C)(=O)=O | 2.8 | -5.9 | -0.1 | 7.6* | 0.1 | 8.8
O=C(NCc1cccnc1)c1ccc(Cl)c([N+](=O)[O-])c1 | -1.7 | -4.2 | 0.0 | 0.3 | nt | nt
Nc1c(Br)cc(O)c2c1C(=O)c1ccccc1C2=O | 17.3 | 2.7 | -0.2 | 0.4 | nt | nt
O=C(c1ccccc1)N1CCN(Cc2cccc([N+](=O)[O-])c2)CC1 | 50.4 | 9.7 | 0.0 | -0.9 | nt | nt
CCOc1ccc2c(c1)c(=O)c(C(=O)c1ccccc1)cn2CC(=O)Nc1ccccc1 | 13.8 | -5.0 | -0.1 | 6.3* | -0.1 | 1.3
O=C1C=Cc2ccc(N3CCOCC3)c3cccc1c23 | 12.7 | -13.2 | -0.3 | 6.1* | 0.0 | 6.8
Cc1csc2n1c(C(=O)c1ccccc1)c(C)[n+]2-c1ccccc1 | 2.8 | 12.7 | -0.1 | 0.2 | nt | nt
CC1c2cccn2CCN1S(=O)(=O)c1c(Cl)cccc1Cl (configuration not stated) | 16.4 | 3.5 | 0.1 | -0.3 | nt | nt
COc1c(/C=N/NC(=O)c2ccccc2O)sc2ccccc12 | -11.7 | -11.2 | -0.2 | 1.0 | nt | nt
CC(=O)Nc1ccc(N(C)S(C)(=O)=O)cc1 | -6.4 | -1.6 | -0.1 | 9.3* | -0.4 | -5.9
CC(=O)Nc1cc(C(=O)O)cc(N)c1Cl | 15.9 | 0.5 | 0.5 | 5.5* | -0.6 | -1.9
COc1ccccc1CN1CCN2C(=O)[C@H](CCCCN)NC(=O)[C@H]2C1 | -5.1 | -8.7 | -0.2 | -1.8 | nt | nt
O=C(CSc1ccc(F)cc1)Nc1nc(-c2ccc(F)cc2)cs1 | 2.8 | 12.4 | 0.3 | 7.7* | -1.9 | 11.6
COc1ccc(NC(=S)Nc2ccc(S(=O)(=O)N3CCOCC3)cc2)c(OC)c1 | 5.9 | 5.4 | -0.1 | 5.2* | 0.8 | 3.6
CC12CCC(C(=O)Nc3nc4c(s3)CCCC4)(CC1=O)C2(C)C (configuration not stated) | 8.1 | 7.5 | -0.3 | -1.6 | nt | nt
CC1=C(NCc2ccccc2)CCC1=O | 12.4 | 7.3 | 0.1 | 6.0* | -0.6 | -4.2
SMILES | MITF primary | TEAD-YAP inh | FBW7 act | GPR151 activ | GPR151 confirm | GPR119 ag
CCOC(=O)N1CCc2c(sc3c2C(=O)NC(c2ccc(Cl)cc2)N3)C1 (configuration not stated) | 7.3 | 12.8 | 0.1 | 0.2 | nt | nt
O=C(Nc1nc2ccccc2s1)c1cccc(Cl)c1Cl | -0.4 | -81.9 | 0.0 | -1.0 | nt | nt
CCN(CC)CCCN(C)C(=O)Cc1nc(-c2ccc(OC)cc2)no1 | 3.6 | -4.7 | -0.1 | 5.0* | 0.3 | 0.0
CCN(CC)P(=O)(c1nc2ccccc2n1CC)N(CC)CC | 0.6 | 3.1 | 0.0 | 5.6* | -0.3 | -2.1
Cc1cc(NS(=O)(=O)c2ccc3c(c2)CCN3C(=O)C2CC2)ccc1Br | 9.8 | 10.9 | 0.6 | 0.3 | nt | nt
Cn1nnc2cc(NC(=O)Nc3ccc(Br)cc3)ccc21 | 0.5 | -91.8 | 0.0 | 5.9* | -0.4 | 0.9
C#CCOc1ccc(-c2nc3cnccn3c2NCc2ccco2)cc1OC | 9.6 | -17.6 | 0.0 | 4.3 | nt | nt
COC(=O)c1cc(NC(C)=O)c(Cl)c(NC(C)=O)c1 | 26.2 | 4.2 | 0.1 | -1.3 | nt | nt
O=C1CCCN1CCCNc1cc(N2CCOCC2)ncn1 | 0.8 | -3.5 | -0.1 | 0.1 | nt | nt
N#Cc1c(N2CCCCC2)nc(-c2ccco2)c2c1CCCC2 | 16.1 | 14.0 | 0.3 | 0.0 | nt | nt
Cc1ccc(C)c(NC(=O)CN(C)S(=O)(=O)c2cnc[nH]2)c1 | 4.0 | 0.6 | 0.1 | 0.0 | nt | nt
Cc1c(NC(=O)c2nn3c(c2Br)NC(c2ccc(Br)cc2)CC3C(F)(F)F)c(=O)n(-c2ccccc2)n1C (configuration not stated) | 22.4 | 1.3 | -0.1 | 1.3 | nt | nt
Cc1ccc(S(=O)(=O)NCCCOC(C)C)cc1 | 3.4 | 10.6 | -0.1 | 5.0* | 0.2 | -1.2
CCOC(=O)N1CCC(N(CCOC)C(=S)Nc2cccc(OC)c2)CC1 | -1.2 | -14.0 | -0.2 | 8.6* | -1.2 | -10.8
C/C(=N\NC(=O)c1cccc([N+](=O)[O-])c1)c1cccs1 | -3.0 | 2.2 | 0.0 | -0.4 | nt | nt
CC1=CC(C)(C)N(C(=O)CN2C(=O)CCC2=O)c2cc(C)ccc21 | 5.4 | 3.3 | -0.2 | 11.8* | -0.6 | -11.9
CCOc1ccccc1NC(=O)C(=O)N/N=C/c1cccc(Cl)c1Cl | 2.9 | 8.0 | 0.1 | 0.2 | nt | nt
C=C1c2cc(OC)ccc2NC(=O)N1CC | -6.8 | 12.2 | 0.1 | 5.5* | -1.3 | -15.9
CCOC(=O)C1CCCN(Cc2ccc(OC)c(OC)c2OC)C1 (configuration not stated) | 32.8 | -2.3 | 0.0 | 0.9 | nt | nt
NC(=O)c1ccc(-c2ccc3c(-c4ccc(N5CCNCC5)cc4)[nH]nc3n2)cc1 | 0.2 | -38.5 | 0.8 | 5.9* | 0.0 | 2.7
c1ccc(OCCNc2nc(Nc3ccccn3)nc3c2ncn3-c2ccsc2)cc1 | 3.0 | 11.0 | 0.1 | -0.1 | nt | nt
Cc1ccccc1C(=O)NCCN1CCn2cc(OCc3ccccc3)c(=O)cc2C1=O | 7.6 | 1.8 | 0.1 | 2.2 | nt | nt
COc1ccnc(Cn2nc(C)c3cccn3c2=O)c1OC | 10.1 | 8.8 | 0.0 | 6.1* | -0.2 | -8.2
